Assay results: PubChem BioAssay (NCATS)
“And” between values parts separate entries of the source, which are not always exact repeats. Equal values may be shown once. Records with an inconclusive call do not appear. A call without a number means that no potency is given here. Some structures have more than one record in an assay (separate samples or runs), and their calls can disagree. The source made the active and inactive calls. Unless noted, calls follow the shape of the dose curve; as a rule, active = well fitted curve in the direction sought with a large enough effect; inconclusive = small, poorly fitted or top-dose-only effect, or another doubt; inactive = no such curve, though single readings can be large; an effect the other way counts as inactive or inconclusive.

How the values were obtained:
[1] = biological target: Glutaminase kidney isoform, mitochondrial (Homo sapiens) (UniProt O94925); assay: qHTS for Inhibitors of Glutaminase (GLS): LOPAC Validation (AID 624146); also: nearly all actives have a fitted effect of over 60% in size; also: potency is read from the fitted curve at half-maximal effect
Sequence of Glutaminase kidney isoform, mitochondrial (Homo sapiens) (O94925 whole entry, looked up, canonical isoform): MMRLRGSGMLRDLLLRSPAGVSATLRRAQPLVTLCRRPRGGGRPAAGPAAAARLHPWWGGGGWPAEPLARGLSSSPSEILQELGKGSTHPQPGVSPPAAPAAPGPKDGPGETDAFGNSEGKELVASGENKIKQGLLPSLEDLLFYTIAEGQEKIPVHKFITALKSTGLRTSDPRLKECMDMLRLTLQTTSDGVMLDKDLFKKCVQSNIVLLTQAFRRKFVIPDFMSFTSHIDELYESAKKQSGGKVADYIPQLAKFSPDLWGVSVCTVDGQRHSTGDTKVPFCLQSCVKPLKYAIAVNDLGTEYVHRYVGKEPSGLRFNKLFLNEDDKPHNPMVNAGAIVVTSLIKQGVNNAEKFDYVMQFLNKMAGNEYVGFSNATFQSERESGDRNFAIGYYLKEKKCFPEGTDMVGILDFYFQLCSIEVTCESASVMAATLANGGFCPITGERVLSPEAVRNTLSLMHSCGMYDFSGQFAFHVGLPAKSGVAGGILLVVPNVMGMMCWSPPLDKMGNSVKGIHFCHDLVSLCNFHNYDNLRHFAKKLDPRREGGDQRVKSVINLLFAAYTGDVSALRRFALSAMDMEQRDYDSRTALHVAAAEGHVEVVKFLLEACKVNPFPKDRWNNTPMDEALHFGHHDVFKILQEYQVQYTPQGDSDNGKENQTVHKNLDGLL
How it was run: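 Human kidney-isoform GLS in 45 mM KH2PO4 pH 8.2, 0.02% Tween-20, with compound, started with 1mM L-Glutamine (added stock). Glutamate oxidase/HRP/Amplex red coupled fluorescence read at start and after 30 min at RT.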

[2] = qHTS of Trypanosoma Brucei Inhibitors: LOPAC Validation (AID 624147)
How it was run: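 Enzyme and substrate buffer are dispensed first and compound is pin-transferred. ADP at 130 uM final then starts the reaction, which runs 45 min at room temperature. Detection reagent is added for 10 min before luminescence is imaged.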

[3] = biological target: Voltage-gated inwardly rectifying potassium channel KCNH2 (Homo sapiens) (UniProt Q12809); assay: qHTS Assay for Small Molecule Inhibitors of the Human hERG Channel Activity (AID 588834);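 also: lower thallium flux fluorescence means stronger hERG block; nearly all actives have a fitted effect of over 50% in size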; also: potency is read from the fitted curve at half-maximal effect
Sequence of Voltage-gated inwardly rectifying potassium channel KCNH2 (Homo sapiens) (Q12809 whole entry, looked up): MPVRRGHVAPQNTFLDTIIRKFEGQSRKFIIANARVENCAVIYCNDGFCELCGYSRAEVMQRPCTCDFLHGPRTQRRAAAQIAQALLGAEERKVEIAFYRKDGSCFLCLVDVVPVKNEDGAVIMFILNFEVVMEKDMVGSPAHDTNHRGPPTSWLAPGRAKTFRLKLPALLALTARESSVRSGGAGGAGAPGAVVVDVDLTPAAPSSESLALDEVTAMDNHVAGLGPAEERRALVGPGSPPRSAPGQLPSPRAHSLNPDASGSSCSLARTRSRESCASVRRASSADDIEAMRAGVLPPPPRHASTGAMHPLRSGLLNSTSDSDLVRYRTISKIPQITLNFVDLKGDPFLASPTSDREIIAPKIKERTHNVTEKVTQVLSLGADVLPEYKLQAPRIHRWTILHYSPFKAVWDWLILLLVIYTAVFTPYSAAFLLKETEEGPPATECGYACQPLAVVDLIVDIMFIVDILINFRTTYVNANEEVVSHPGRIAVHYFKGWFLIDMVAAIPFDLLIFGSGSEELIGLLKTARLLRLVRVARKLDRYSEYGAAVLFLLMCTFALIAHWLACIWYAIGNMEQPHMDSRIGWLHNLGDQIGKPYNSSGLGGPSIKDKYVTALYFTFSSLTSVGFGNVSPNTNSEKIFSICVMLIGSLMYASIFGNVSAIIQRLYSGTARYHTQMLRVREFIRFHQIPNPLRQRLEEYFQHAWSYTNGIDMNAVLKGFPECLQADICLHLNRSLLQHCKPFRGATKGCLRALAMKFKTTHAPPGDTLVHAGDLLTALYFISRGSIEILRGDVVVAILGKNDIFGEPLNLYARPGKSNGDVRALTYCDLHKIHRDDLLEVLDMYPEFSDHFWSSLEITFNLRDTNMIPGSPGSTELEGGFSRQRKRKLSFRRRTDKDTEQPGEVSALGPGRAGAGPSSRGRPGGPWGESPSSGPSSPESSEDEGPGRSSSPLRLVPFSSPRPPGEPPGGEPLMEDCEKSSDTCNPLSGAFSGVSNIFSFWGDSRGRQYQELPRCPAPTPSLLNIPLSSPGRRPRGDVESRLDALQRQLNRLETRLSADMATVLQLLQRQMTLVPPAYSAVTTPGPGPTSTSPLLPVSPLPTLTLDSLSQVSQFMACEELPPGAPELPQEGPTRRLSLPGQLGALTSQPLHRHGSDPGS
How it was run: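 Cells were infected with hERG-BacMam virus for 4 hrs at room temperature, grown overnight, then seeded at 2000/well. After dye loading and roughly 10 min compound treatment, thallium influx was triggered and fluorescence recorded.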

[4] = biological target: Luciferin 4-monooxygenase (Photinus pyralis) (UniProt P08659); assay: Biochemical firefly luciferase enzyme assay for NPC (AID 624030);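 also: purified P. pyralis luciferase at 10 nM with luciferin and ATP substrate; series mostly up to about 59 µM; nearly all actives have a fitted effect of over 70% in size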
Sequence of Luciferin 4-monooxygenase (Photinus pyralis) (P08659 whole entry, looked up): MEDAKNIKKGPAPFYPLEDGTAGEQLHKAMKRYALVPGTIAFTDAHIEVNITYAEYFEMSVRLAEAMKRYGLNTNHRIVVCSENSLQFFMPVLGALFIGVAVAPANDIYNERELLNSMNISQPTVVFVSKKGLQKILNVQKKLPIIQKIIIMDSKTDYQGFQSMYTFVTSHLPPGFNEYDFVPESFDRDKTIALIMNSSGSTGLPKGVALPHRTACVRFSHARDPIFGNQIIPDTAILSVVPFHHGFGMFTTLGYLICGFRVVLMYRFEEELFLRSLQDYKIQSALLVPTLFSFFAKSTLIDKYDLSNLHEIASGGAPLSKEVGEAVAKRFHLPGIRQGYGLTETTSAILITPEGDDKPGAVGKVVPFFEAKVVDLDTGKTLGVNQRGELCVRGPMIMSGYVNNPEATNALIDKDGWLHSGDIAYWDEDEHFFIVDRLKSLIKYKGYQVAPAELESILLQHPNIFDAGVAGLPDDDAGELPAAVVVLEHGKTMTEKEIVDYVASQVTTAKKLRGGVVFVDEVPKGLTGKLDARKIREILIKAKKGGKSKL
How it was run: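 Purified P. pyralis luciferase at 10 nM in 50 mM Tris Acetate (final), luminescence read within 5 minutes of enzyme addition to compounds. Activity normalised to PTC124 versus DMSO; concentration-response curves classed by r2, magnitude and activity.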

[5] = S16 Schwann cell viability assay (CellTiter-Glo assay) (AID 624031); also: nearly all actives have a fitted effect of over 70% in size; also: potency is read from the fitted curve at half-maximal effect
How it was run: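 Luminescent ATP read-out (CellTiter-Glo) after 24 h compound exposure of native S16 rat Schwann cells at 37 °C. Signals were normalized between cell-free wells and DMSO-treated cells, set as 0% activity.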

[6] = S16 Schwann cell PMP22 intronic element firefly luciferase assay (AID 624032); also: nearly all actives have a fitted effect of over 30% in size; also: potency is read from the fitted curve at half-maximal effect
How it was run: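 Rat S16 Schwann cells stably carrying firefly luciferase driven by a PMP22 intronic element, in 10% FBS, treated 24 h at 37 C. ONE-Glo luminescence normalized to PTC124 control and DMSO (0%); curves classed by r2, magnitude and activity.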

[7] = S16 Schwann cell PMP22 intronic element beta-lactamase assay (AID 624044; calls by dose curve; also: nearly all actives have a fitted effect of over 15% in size)
How it was run: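 Beta-lactamase reporter under a PMP22 intronic regulatory element in stable S16 rat Schwann cells; 24 h compound exposure. 460 nm blue signal normalized between DMSO (0%) and potassium clavulanate, with 535 nm FRET tracking viability; curves classed by r2 and response.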

With CNCC(O)c1ccc(O)c(O)c1 (stereo unspecified) the Potency [1] was “inactive” and the outcome [2] was “inactive”.

In the case of CC(CN(C)C)CN1c2ccccc2CCc2ccccc21 (stereo unspecified), the Potency [3] was 7.08 µM (active), the Potency [1] was “inactive” and the outcome [2] was “inactive”.

For CC(C)(C)c1onc(OCP(=O)(O)O)c1CC(N)C(=O)O (stereo unspecified), the Potency [3] was “inactive”, the Potency [1] was “inactive” and the outcome [2] was “inactive”.

In the case of CCCCN(CCCC)CCCOC(=O)c1ccc(N)cc1, the Potency [4] was “inactive”, the Potency [5] was “inactive” and the Potency [6] was “inactive”.

In the case of CC[C@H]1CN2CCc3cc(OC)c(OC)cc3[C@@H]2C[C@@H]1C[C@H]1NCCc2cc(OC)c(OC)cc21, the Potency [1] was “inactive” and the outcome [2] was “inactive”.

In the case of CC(C)C(=O)c1c(C(C)C)nn2ccccc12, the Potency [3] was “inactive”, the Potency [4] was “inactive” and the Potency [1] was “inactive”. The outcome [2] was “inactive”.

For CCCCN(CCCC)CC(O)c1cc(Cl)cc2c1-c1ccc(Cl)cc1/C2=C/c1ccc(Cl)cc1 (stereo unspecified), the Potency [4] was “inactive” and the Potency [5] was 28.7 µM (active).

With CC(C)NC[C@H](O)c1ccc(O)c(O)c1 the Potency [3] was “inactive”, the Potency [1] was 5.01 µM (active) and inactive and the outcome [2] was “inactive”.

With CCN(CC)CCNC(=O)c1c(C)[nH]c(/C=C2\C(=O)Nc3ccc(F)cc32)c1C the Potency [4] was “inactive” and the Potency [7] was “inactive”.

In the case of CC1=C(CC(=O)O)c2cc(F)ccc2/C1=C\c1ccc(S(C)(=O)=O)cc1, the Potency [3] was “inactive”, the Potency [4] was “inactive” and the Potency [1] was “inactive”. The outcome [2] was “inactive”.

For CSc1ccc2c(c1)N(CCC1CCCCN1C)c1ccccc1S2 (stereo unspecified), the Potency [4] was “inactive”, the Potency [5] was 32.2 µM (active) and the Potency [6] was 28.7 µM (active). The Potency [7] was “inactive” and the outcome [2] was “inactive”.

In the case of CC(C)(C(=O)O)c1ccc(C(O)CCCN2CCC(C(O)(c3ccccc3)c3ccccc3)CC2)cc1 (stereo unspecified), the Potency [4] was “inactive”, the Potency [1] was “inactive” and the outcome [2] was “inactive”.

For CCN(CC)CCCC(C)Nc1c2ccc(Cl)cc2nc2ccc(OC)cc12 (stereo unspecified), the Potency [3] was 14.1 µM (active) and 11.2 µM (active), the Potency [1] was “inactive” and the outcome [2] was “inactive”.

In the case of NC(N)=NCCC[C@H](N)C(=O)O, the Potency [3] was “inactive”, the Potency [1] was “inactive” and the outcome [2] was “inactive”.

For CC(C)(C)[C@]1(O)CCN2C[C@H]3c4ccccc4CCc4cccc(c43)[C@@H]2C1, the Potency [1] was “inactive” and the outcome [2] was “inactive”.

In the case of O=C1N=C(O)CN1/N=C/c1ccc(-c2ccc([N+](=O)[O-])cc2)o1, the Potency [3] was “inactive”, the Potency [1] was “inactive” and the outcome [2] was “inactive”.

For O=C(O)c1ccccc1O, the Potency [3] was “inactive”, the Potency [5] was “inactive” and the Potency [6] was “inactive”. The Potency [7] was “inactive”.

In the case of CC(C)c1c(C(=O)Nc2ccccc2)c(-c2ccccc2)c(-c2ccc(F)cc2)n1CC[C@@H](O)C[C@@H](O)CC(=O)O, the Potency [4] was “inactive”, the Potency [5] was “inactive” and the Potency [6] was “inactive”.

For Nc1cc(=O)[nH]c(N)n1, the Potency [3] was “inactive”, the Potency [4] was “inactive” and the Potency [1] was “inactive”. The outcome [2] was “inactive”.

For COc1ccc2[nH]c(S(=O)Cc3ncc(C)c(OC)c3C)nc2n1 (stereo unspecified), the Potency [3] was “inactive”, the Potency [6] was “inactive” and the Potency [7] was “inactive”.

With NC(=O)NNc1ccccc1 the Potency [4] was “inactive”, the Potency [5] was “inactive” and the Potency [7] was “inactive”.

For CCOc1nc2cccc(C(=O)O)c2n1Cc1ccc(-c2ccccc2-c2nn[nH]n2)cc1, the Potency [4] was “inactive” and the Potency [5] was “inactive”.

For N=c1c[n+](N2CCOCC2)[n-]o1, the Potency [3] was “inactive”, the Potency [1] was “inactive” and the outcome [2] was “inactive”.

For CN(C)CCCN1c2ccccc2CCc2ccccc21, the Potency [4] was “inactive”, the Potency [5] was “inactive” and the Potency [1] was “inactive”.

With c1ccc(CN(CC2=NCCN2)c2ccccc2)cc1 the Potency [4] was “inactive” and the Potency [6] was “inactive”.

With CNCCC(Oc1ccc(C(F)(F)F)cc1)c1ccccc1 (stereo unspecified) the Potency [4] was “inactive”, the Potency [7] was “inactive” and the Potency [1] was “inactive”. For the same compound, the outcome [2] was “inactive”.

In the case of CCN(CC)CCOC(=O)C1(C2CCCCC2)CCCCC1, the Potency [4] was “inactive”, the Potency [1] was “inactive” and the outcome [2] was “inactive”.

In the case of Cc1cc(C(C#N)c2ccc(Cl)cc2)c(Cl)cc1NC(=O)c1cc(I)cc(I)c1O (stereo unspecified), the Potency [3] was “inactive”, the Potency [5] was “inactive” and the Potency [7] was “inactive”.

In the case of OCc1cc(C(O)CNCCCCCCOCCCCc2ccccc2)ccc1O (stereo unspecified), the Potency [3] was 4.47 µM (active) and 3.55 µM (active), the Potency [5] was 20.3 µM (active) and the Potency [7] was “inactive”. The Potency [1] was “inactive” and the outcome [2] was “inactive”.

For Cc1ccc(C(C)C)cc2c(C)ccc1-2, the Potency [4] was “inactive”, the Potency [5] was “inactive” and the Potency [6] was “inactive”. For the same compound, the Potency [7] was “inactive”.

For CC(C)(C)C(=O)C(Oc1ccc(Cl)cc1)n1ccnc1 (stereo unspecified), the Potency [4] was “inactive”, the Potency [5] was “inactive” and the Potency [7] was “inactive”.

In the case of Nc1ncnc2c1ncn2[C@@H]1O[C@H](CO)[C@@H](O)[C@H]1O, the Potency [4] was “inactive”, the Potency [5] was “inactive” and the Potency [6] was “inactive”. For the same compound, the Potency [1] was “inactive” and the outcome [2] was “inactive”.
